Laboratory results reported in PubChem BioAssay AID861 (The Scripps Research Institute Molecular Screening Center, 2007).
Hit rate of the full screen: of about 200,000 compounds, about 360 (0.18%) were called active. The sample holds actives, similar compounds and a random draw of the others, so the mix is not that of the screen. Cut-off read from the data, not from the text of the source: active = inhibition above about 25%; inactive = the rest.

target: Toll-like receptor 4 (Homo sapiens) + Myeloid differentiation primary response protein MyD88 (Homo sapiens) (UniProt O00206+Q99836); assay: disruptors of TLR4 binding to MyD88 – cell-based, HeLa CL3-4, BLA complementation, FRET ratio, primary screen (AID 861); settings: HeLa CL3-4 TLR4/MyD88 BLA complementation, at 8.4 µM, hits give high values;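 note: 0% = vehicle and 100% = reference inhibitor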
Sequence (O00206 whole entry, looked up): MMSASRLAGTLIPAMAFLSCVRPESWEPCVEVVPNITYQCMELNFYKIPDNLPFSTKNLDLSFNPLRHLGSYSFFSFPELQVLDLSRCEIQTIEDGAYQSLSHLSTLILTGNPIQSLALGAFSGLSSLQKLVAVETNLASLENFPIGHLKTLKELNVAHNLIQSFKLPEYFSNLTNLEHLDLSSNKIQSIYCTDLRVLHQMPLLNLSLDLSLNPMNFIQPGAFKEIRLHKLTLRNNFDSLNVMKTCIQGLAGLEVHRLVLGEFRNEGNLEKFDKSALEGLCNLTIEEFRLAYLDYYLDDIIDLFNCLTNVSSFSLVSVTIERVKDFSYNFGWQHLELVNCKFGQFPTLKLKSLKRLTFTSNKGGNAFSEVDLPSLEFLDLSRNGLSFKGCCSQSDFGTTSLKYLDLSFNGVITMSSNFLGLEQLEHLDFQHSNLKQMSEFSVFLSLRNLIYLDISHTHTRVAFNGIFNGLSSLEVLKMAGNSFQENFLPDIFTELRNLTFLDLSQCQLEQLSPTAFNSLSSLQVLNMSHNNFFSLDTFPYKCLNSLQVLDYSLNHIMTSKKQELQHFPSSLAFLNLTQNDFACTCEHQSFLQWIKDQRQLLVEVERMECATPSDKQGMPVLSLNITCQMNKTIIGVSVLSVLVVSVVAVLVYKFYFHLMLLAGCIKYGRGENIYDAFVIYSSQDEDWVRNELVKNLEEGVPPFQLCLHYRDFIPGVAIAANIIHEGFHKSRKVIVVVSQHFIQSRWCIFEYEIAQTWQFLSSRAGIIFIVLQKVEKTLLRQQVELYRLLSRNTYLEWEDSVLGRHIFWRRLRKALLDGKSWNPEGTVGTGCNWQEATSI
Sequence (Q99836 whole entry, looked up): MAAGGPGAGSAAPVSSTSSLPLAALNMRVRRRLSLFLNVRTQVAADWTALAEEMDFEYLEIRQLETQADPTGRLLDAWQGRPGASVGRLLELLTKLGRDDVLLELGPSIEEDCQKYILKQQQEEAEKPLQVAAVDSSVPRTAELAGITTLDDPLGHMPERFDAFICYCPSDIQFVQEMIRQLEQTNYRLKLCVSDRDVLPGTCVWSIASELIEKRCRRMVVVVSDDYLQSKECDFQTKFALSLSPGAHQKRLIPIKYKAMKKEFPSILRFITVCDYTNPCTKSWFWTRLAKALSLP

inhibition, active:
C[n+]1ccc(/C=C/c2c[nH]c3ccccc23)cc1 35.4%
O=C(Nc1ccccc1Cl)/C(Cl)=C(\Cl)S(=O)c1ccccc1 (stereo not drawn) 27%

inhibition, inactive:
COc1cccc(NCCC(=O)c2cccc([N+](=O)[O-])c2)c1 9.38%
COc1cccc(/C=C(/CC(=O)Nc2ccc(N3CCOCC3)cc2)c2nc3ccccc3s2)c1 5.83%
O=C(Nc1ccc(Br)cn1)c1ccc([N+](=O)[O-])cc1Cl 0.87%
Cc1nnc(SCC(=O)N2c3ccccc3C(C)(c3ccc(Cl)cc3)CC2(C)C)s1 (stereo not drawn) -17.2%
O=C(COC(=O)Cc1ccc(F)cc1)Nc1cc(S(=O)(=O)N2CCOCC2)ccc1N1CCCC1 -6.48%
Cc1cc(F)ccc1S(=O)(=O)N1CCCOC1CNC(=O)C(=O)NCCC1=CCCCC1 (stereo not drawn) -6.72%
CC12CN(NC(=O)c3ccc(Cl)cc3)C3(C#N)CC1CCC23C (stereo not drawn) 1.1%
CCOC(=O)C1=C(CC)Nc2ccccc2N=C1N -10.4%
O=C(NCCc1ccc(F)cc1)c1n[nH]c2ccccc12 -4.67%
O=C(Nc1ccc(-n2ccnc2P(=O)(O)c2ccccc2)cc1)c1ccccc1Br -8.07%
CCN(CC(=O)NC1CCS(=O)(=O)C1)S(=O)(=O)c1ccccc1 (stereo not drawn) 1.44%
Cc1ccc(Nc2c(F)c(F)c(F)c(F)c2C(=O)O)c(C)c1 -9.32%
CCCn1c(=S)[nH]c2ccc(C(F)(F)F)cc21 -6.93%
COc1ccc(-c2nn(-c3ccccc3)cc2/C=N/Nc2ccccn2)cc1OC -3.61%
O=C(c1ccc2ccccc2n1)N1CCN(c2ccccc2Cl)CC1 -7.41%
CCSc1nc(C)nc2c1oc1ccccc12 1.7%
CCOc1ccc(C(C)=O)cc1COC(=O)c1cnc(Cl)c(Cl)c1 15.1%
Cc1c(Cl)cccc1NC(=S)N(Cc1ccccc1)Cc1cccnc1 1.23%
CC(=O)c1ccc(N=C2SCCCN2C(=O)C2CCCCC2)cc1 0.78%
O=C(Cc1csc(Nc2nc(=S)[nH]c3ccccc23)n1)NCCCN1CCN(c2cccc(Cl)c2)CC1 -1.51%
CCN(CC)CCn1c(/N=C/c2cc(Br)ccc2O)nc2ccccc21 7.14%
